In the supplement of paper PMC10646978:
± gives the standard deviation.

Assays:
Details in all cases: modulator concentration 10 µM
[1] = tested on: RAW-Dual (murine macrophage reporter line); test: NF-kB reporter (SEAP) activity fold change vs agonist alone; higher = enhanced NF-kB activity
Method in brief: (§1)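 Overnight stimulation with a PRR agonist followed pre-incubation for 1 hour at 37 °C with compound at 10 μM final. This was done in RAW-Dual murine macrophage reporter cells seeded at 50 000 per well in 384-well plates. NF-κB (SEAP, QUANTI-Blue absorbance at 620 nm) and IRF (Lucia luciferase, QUANTI-Luc luminescence) were read from the supernatant. Each reporter's fold change relative to the mean agonist-only control on the same plate was averaged over replicate plates.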

[2] = tested on: RAW-Dual (murine macrophage reporter line); test: IRF reporter (Lucia luciferase) activity fold change vs agonist alone; higher = enhanced IRF activity
Method in brief: as §1

[3] = tested on: RAW-Dual (murine macrophage reporter line); test: viability score (confluency relative to resting cells, overnight) (fraction); higher = more viable, active = viable (0.7 or more)
Method in brief: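 In 384-well plates, RAW-Dual macrophages received compound at a final 10 μM overnight. Two confluency masks were then made with IncuCyte software from IncuCyte images of all imaged wells. The viability score is defined as confluency relative to resting cells. Passing the cutoff required both masks to lie above 70% of resting cells.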

[4] = agonist: CpG ODN 1826 0.5 ug/mL

Compound | NF-kB reporter [1, 4] | NF-kB reporter ([1]; agonist: LPS 0.1 ug/mL) | NF-kB reporter ([1]; agonist: MPLA […]) | IRF reporter ([2]; agonist: 3'3'-cGAMP 10 ug/mL) | IRF reporter ([2]; agonist: LPS 0.1 ug/mL) | IRF reporter ([2]; agonist: MPLA […]) | viability score [3]
CC(C(=O)O)c1ccc(CC2CCCC2=O)cc1 (stereo unspecified) | 0.81 ± 0.11 | 1.03 ± 0.26 | 0.906 ± 0.066 | 0.916 ± 0.042 | 1.19 ± 0.18 | 1.25 ± 0.27 | 1 (active)
NC(Cc1cc(I)c(Oc2cc(I)c(O)c(I)c2)c(I)c1)C(=O)O (stereo unspecified) | 0.948 ± 0.23 | 0.984 ± 0.098 | 0.94 ± 0.073 | 0.901 ± 0.036 | 1.18 ± 0.2 | 1.12 ± 0.14 | 1 (active)
OCCSCCc1ccncc1 | 1.03 ± 0.083 | 1.05 ± 0.086 | 1.01 ± 0.047 | 1.02 ± 0.23 | 0.995 ± 0.07 | 1.02 ± 0.17 | 1 (active)
Cc1sc(NC(=O)c2cc(Cl)ccc2[N+](=O)[O-])nc1-c1ccccc1 | 1 ± 0.064 | 1.08 ± 0.089 | 0.951 ± 0.034 | 0.983 ± 0.046 | 1.08 ± 0.055 | 1.08 ± 0.12 | 1 (active)
CC1CCc2c(oc3ccc(NS(=O)(=O)c4ccc(F)cc4)cc23)C1 (stereo unspecified) | 0.607 ± 0.1 | 0.626 ± 0.075 | 0.918 ± 0.032 | 0.853 ± 0.035 | 0.643 ± 0.11 | 1.76 ± 0.23 | 0.144 (inactive)
O.S=c1nc[nH]c2nc[nH]c12 | 0.844 ± 0.037 | 0.902 ± 0.1 | 0.989 ± 0.11 | 0.768 ± 0.035 | 1.23 ± 0.28 | 1.36 ± 0.57 | 0.994 (active)
Brc1ccc2ncnc(N3CCOCC3)c2c1 | 1.17 ± 0.097 | 1.39 ± 0.098 | 1.13 ± 0.05 | 0.357 ± 0.087 | 0.515 ± 0.039 | 0.592 ± 0.084 | 1 (active)
O=C1OC(c2ccc3ccccc3c2)=NC1=Cc1ccc(Br)c([N+](=O)[O-])c1 | 0.963 ± 0.15 | 0.878 ± 0.08 | 0.896 ± 0.1 | 0.861 ± 0.04 | 1.16 ± 0.11 | 1.19 ± 0.24 | 0.998 (active)
CN(C)Cc1ccc(S(=O)(=O)n2ccc(/C=C/C(=O)NO)c2)cc1 | 0.517 ± 0.028 | 0.946 ± 0.11 | 1.25 ± 0.12 | 1.3 ± 0.12 | 1.49 ± 0.18 | 1.6 ± 0.36 | 0.334 (inactive)
CSc1ccccc1NC(=O)C1CCCN(c2ccc(-n3cncn3)nn2)C1 (stereo unspecified) | 0.991 ± 0.073 | 1.04 ± 0.099 | 1.18 ± 0.063 | 0.973 ± 0.077 | 1.23 ± 0.22 | 1.43 ± 0.37 | 0.995 (active)
COc1ccc(-n2c(=O)c3c4c(sc3n3c(SC)nnc23)CCCC4)cc1 | 1.16 ± 0.13 | 1.06 ± 0.074 | 1.14 ± 0.044 | 0.971 ± 0.18 | 0.96 ± 0.04 | 0.921 ± 0.064 | 1 (active)
CC(C)C(C(=O)Nc1ccccc1C(N)=O)N1C(=O)c2ccccc2C1=O (stereo unspecified) | 0.93 ± 0.085 | 1.1 ± 0.071 | 0.932 ± 0.058 | 1.02 ± 0.043 | 1.34 ± 0.16 | 1.16 ± 0.075 | 1.01 (active)
Nc1nc2c(ncn2C2CC(O)C(CO)O2)c(=O)[nH]1 (stereo unspecified) | 0.96 ± 0.089 | 0.787 ± 0.059 | 0.93 ± 0.089 | 1.02 ± 0.043 | 1.26 ± 0.2 | 1.36 ± 0.28 | 1.02 (active)
